Measured values published in PubChem BioAssay (EPA / NIEHS).
Several values for one entry are separate records, joined by “and”; a condition that tells them apart may be missing. Equal values may be shown once. More than one record can exist for a structure, and the calls need not agree. Activity calls are given as the source filed them. How the source made its calls: active means hit-call score of the fitted dose curve at least 0.9, where 1 is the maximum; inactive means score below 0.9.

Tests used:
[1] = read-out: Intercellular Adhesion Molecule 1 (ICAM1), ICAM1 (gene 3383); assay: BSK_BF4T_ICAM1: BioMAP Diversity Plus: BF4T Assay for Intercellular Adhesion Molecule 1 (ICAM1) Biomarker Activity (AID 2284260); conditions: primary human bronchial epithelial cells with fibroblasts
Outline: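 ICAM-1 levels measured by ELISA after 24 h chemical treatment of bronchial epithelial cell/dermal fibroblast co-cultures, read against DMSO baseline. Overt cytotoxicity checked in parallel cultures by sulforhodamine B staining.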

[2] = read-out: Interleukin-8 (IL8), CXCL8 (gene 3576); assay: BSK_MyoF_IL8: BioMAP Diversity Plus: MyoF Assay for Interleukin-8 (IL8) Biomarker Activity (AID 2284261); conditions: primary human lung fibroblasts
Outline: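 IL-8 quantified by ELISA after 24 h compound exposure of primary human lung fibroblasts. SRB staining of parallel cultures flagged cytotoxicity; DMSO served as baseline.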

[3] = read-out: Interleukin-8 (IL8), CXCL8 (gene 3576); assay: BSK_BF4T_IL8: BioMAP Diversity Plus: BF4T Assay for Interleukin-8 (IL8) Biomarker Activity (AID 2284263); conditions: primary human bronchial epithelial cells with fibroblasts
Outline: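 Human bronchial epithelial cells with dermal fibroblasts co-culture; IL-8 measured by ELISA 24 hours after dosing, fitted vs DMSO. Cytotoxicity tracked in parallel cultures by SRB total-protein staining.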

[4] = read-out: Interleukin-1 alpha (IL1a), IL1A (gene 3552); assay: BSK_BF4T_IL1a: BioMAP Diversity Plus: BF4T Assay for Interleukin-1 alpha (IL1a) Biomarker Activity (AID 2284264); conditions: primary human bronchial epithelial cells with fibroblasts
Outline: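 ELISA read-out of IL-1α from bronchial epithelial cell/dermal fibroblast co-cultures 24 h after compound addition. Increases scored against DMSO negative control. Cytotoxicity monitored by sulforhodamine B staining of parallel cultures.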

Decorin, DCN (gene 1634) = assay: BSK_MyoF_Decorin: BioMAP Diversity Plus: MyoF Assay for Decorin Biomarker Activity (AID 2284265); conditions: primary human lung fibroblasts
Outline: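 Decorin protein was quantified by ELISA 24 h after chemical addition to primary human lung fibroblasts and analysed as increase over DMSO. Cytotoxicity was tracked in parallel cultures by SRB total-protein staining read at 560 nm.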

[5] = BSK_MyoF_SRB: Viability Assessment in the BioMAP Diversity Plus: MyoF Assay (AID 2284267); conditions: primary human lung fibroblasts;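 further: total protein by SRB absorbance in parallel cultures as cytotoxicity measure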
Outline: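 Cytotoxicity read-out: after 10% TCA fixation, parallel human lung fibroblast cultures were stained with 0.1% SRB at 24 h post-dosing and read at 560 nm; DMSO served as baseline.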

[6] = read-out: Matrix Metallopeptidase 1 (MMP1), MMP1 (gene 4312); assay: BSK_MyoF_MMP1: BioMAP Diversity Plus: MyoF Assay for Matrix Metallopeptidase 1 (MMP1) Biomarker Activity (AID 2284268); conditions: primary human lung fibroblasts
Outline: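 Human lung fibroblasts (MyoF system) exposed to chemical for 24 h in 96-well format; MMP1 biomarker quantified by ELISA, with activity fitted in the positive direction relative to DMSO baseline.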

[7] = read-out: Monocyte Chemoattractant Protein-1 (MCP1), CCL2 (gene 6347); assay: BSK_BF4T_MCP1: BioMAP Diversity Plus: BF4T Assay for Monocyte Chemoattractant Protein-1 (MCP1) Biomarker Activity (AID 2284259); conditions: primary human bronchial epithelial cells with fibroblasts
Outline: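 MCP-1 ELISA readout taken 24 h after dosing in the BF4T system (bronchial epithelial cells plus dermal fibroblasts). Parallel SRB total-protein staining flagged cytotoxicity; DMSO served as baseline, positive fitting direction.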

KRT18 (gene 3875) = assay: BSK_BF4T_Keratin818: BioMAP Diversity Plus: BF4T Assay for Keratin 818 Biomarker Activity (AID 2284266); conditions: primary human bronchial epithelial cells with fibroblasts
Outline: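 Keratin 8/18 levels quantified by ELISA after 24 h chemical treatment of bronchial epithelial cell/dermal fibroblast co-cultures, fitted in positive direction relative to DMSO. Parallel SRB staining tracks overt cytotoxicity.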

CD90, THY1 (gene 7070) = assay: BSK_BF4T_CD90: BioMAP Diversity Plus: BF4T Assay for CD90 Biomarker Activity (AID 2284262); conditions: primary human bronchial epithelial cells with fibroblasts
Outline: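 CD90 levels by ELISA after 24 h treatment of human bronchial epithelial cell/dermal fibroblast cultures, analysed versus DMSO. Overt cytotoxicity checked in parallel cultures by sulforhodamine B staining.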

Measured: AC50

OCC(F)(F)C(F)(F)C(F)(F)CO
not listed: [7] | KRT18 (gene 3875) | CD90, THY1 (gene 7070)
inactive: all other assays above

NC(=O)C(F)(F)C(F)(F)C(F)(F)C(F)(F)C(N)=O
not listed: [7] | KRT18 (gene 3875) | CD90, THY1 (gene 7070)
inactive: all other assays above

C=CC(=O)OCCC(F)(F)C(F)(F)C(F)(F)C(F)(F)F
not listed: [7] | KRT18 (gene 3875) | CD90, THY1 (gene 7070)
inactive: all other assays above

O=C(O)C(F)(F)C(F)(F)C(F)(F)OC(F)(C(F)(F)F)C(F)(F)F
not listed: [7] | KRT18 (gene 3875) | CD90, THY1 (gene 7070)
inactive: all other assays above

O=C(O)C(F)(F)C(F)(F)C(F)(F)C(F)(F)C(F)(F)C(F)(F)C(F)F
not listed: [2] | KRT18 (gene 3875) | CD90, THY1 (gene 7070)
inactive: all other assays above

C=CC(=O)OCC(F)(F)C(F)(F)C(F)(F)C(F)(F)C(F)(F)C(F)(F)C(F)(F)C(F)F
active: Decorin, DCN (gene 1634) 10.3 µM | [6] 39.7 µM and 30 µM
inactive: [7] | [1] | [2] | [3] | [4] | Decorin, DCN (gene 1634) | [5]

O=S(=O)(O)CCC(F)(F)C(F)(F)C(F)(F)C(F)(F)C(F)(F)C(F)(F)C(F)(F)C(F)(F)F
not listed: [2] | CD90, THY1 (gene 7070)
inactive: all other assays above

O=C(F)C1(F)C(F)(F)C(F)(F)C(F)(F)C(F)(F)C1(F)F
not listed: [2] | [7] | CD90, THY1 (gene 7070)
inactive: all other assays above

O=C(O)C(F)(F)C(F)(F)C(F)(F)C(=O)O
not listed: [7] | KRT18 (gene 3875) | CD90, THY1 (gene 7070)
inactive: all other assays above

NC(=O)C(F)(F)C(F)(F)C(F)(F)F
not listed: [2] | [7] | CD90, THY1 (gene 7070)
inactive: all other assays above

O=S(=O)(OCC(F)(F)F)C(F)(F)C(F)(F)C(F)(F)C(F)(F)F
not listed: [7] | KRT18 (gene 3875) | CD90, THY1 (gene 7070)
inactive: all other assays above

C[Si](Cl)(Cl)CCC(F)(F)C(F)(F)C(F)(F)C(F)(F)C(F)(F)C(F)(F)F
not listed: CD90, THY1 (gene 7070)
inactive: all other assays above

NC(=O)C(F)(F)C(F)(F)C(F)(F)C(F)(F)C(F)(F)C(F)(F)C(F)(F)F
not listed: [7] | KRT18 (gene 3875) | CD90, THY1 (gene 7070)
inactive: all other assays above

CN(C(=O)C(F)(F)C(F)(F)C(F)(F)F)[Si](C)(C)C
not listed: [2] | [7] | KRT18 (gene 3875)
inactive: all other assays above

COC(F)(C(F)F)C(F)(F)F (configuration not stated)
not listed: [7] | KRT18 (gene 3875) | CD90, THY1 (gene 7070)
inactive: all other assays above

NCC(F)(F)C(F)(F)C(F)(F)C(F)(F)C(F)(F)C(F)(F)C(F)(F)C(F)(F)F
inactive: [1] | [3] | [4] | Decorin, DCN (gene 1634) | [5] | [6]

C=CC(=O)OCC(F)(F)C(F)(F)C(F)(F)COC(=O)C=C
inactive: [3] | [6]
active: [1] 7.12 µM and 9.76 µM | [3] 10.8 µM | [4] 40.5 µM and 41.3 µM | Decorin, DCN (gene 1634) 12.2 µM and 9.13 µM | [5] 10.6 µM

O=S(=O)(Cl)C(F)(F)C(F)(F)C(F)(F)C(F)(F)C(F)(F)C(F)(F)C(F)(F)C(F)(F)F
active: [7] 46.5 µM and 43.3 µM | [4] 46.3 µM | Decorin, DCN (gene 1634) 22.3 µM
inactive: [1] | [3] | [4] | Decorin, DCN (gene 1634) | [5] | [6]

O=C(Cl)C(F)(F)C(F)(F)C(F)(F)C(F)(F)C(F)(F)C(F)(F)F
not listed: [7] | KRT18 (gene 3875) | CD90, THY1 (gene 7070)
inactive: all other assays above

C=C(C)C(=O)OCC(F)(F)C(F)(F)C(F)(F)C(F)F
not listed: [2] | [7] | KRT18 (gene 3875)
inactive: all other assays above

CO[Si](C)(CCC(F)(F)C(F)(F)C(F)(F)C(F)(F)C(F)(F)C(F)(F)F)OC
not listed: [2] | [7]
inactive: all other assays above

O=C(O)C(F)(F)OC(F)(F)C(F)(F)OC(F)(F)C(F)(F)OC(F)(F)F
inactive: [1] | [3] | [4] | Decorin, DCN (gene 1634) | [5] | [6]

O=C(O)C(F)(F)C(F)(F)C(F)(F)OC(F)(F)F
inactive: [1] | [2] | [3] | [4] | Decorin, DCN (gene 1634) | [5] | [6]
active: [3] 0.218 µM

O=S(=O)(O)CCC(F)(F)C(F)(F)C(F)(F)C(F)(F)F
not listed: KRT18 (gene 3875) | CD90, THY1 (gene 7070)
inactive: all other assays above

NC(=O)C(F)(F)C(F)(F)C(F)(F)C(F)F
not listed: [7] | KRT18 (gene 3875)
inactive: all other assays above

CCN(CCO)S(=O)(=O)C(F)(F)C(F)(F)C(F)(F)C(F)(F)C(F)(F)C(F)(F)C(F)(F)C(F)(F)F
inactive: [1] | [2] | [3] | [4] | Decorin, DCN (gene 1634)
active: Decorin, DCN (gene 1634) 19.4 µM | [5] 19.4 µM and 23.3 µM | [6] 7.69 µM and 8.4 µM
